Test results taken from PubChem BioAssay (NCI).
Compounds without any hit were thinned out: in the full panel of roughly 83,000, 20% have a hit.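 Results are percent growth after 48 hours of single-concentration exposure. 100 means growth as in untreated cells, lower positive values show inhibition; negative values down to -100 show cell death.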 Values without a mark were called inactive. Calls of active or inactive are those of the source. Rule for the calls: active = growth percent below 10; inactive = the rest.

Columns and labels:
Assay in all cases: NCI-60 one-dose screen, 48 h (100 = growth as untreated, 0 = no growth, -100 = all killed)
Details in all cases: 10 µM unless noted
T-47D breast = system: T-47D breast
BT-549 breast = system: BT-549 breast
MDA-MB-435 melanoma = system: MDA-MB-435 melanoma
SW-620 colon = system: SW-620 colon
MCF7 breast = system: MCF7 breast
HCT-116 colon = system: HCT-116 colon
HCC-2998 colon = system: HCC-2998 colon
KM12 colon = system: KM12 colon

SMILES	growth (T-47D breast)	growth (BT-549 breast)	growth (MDA-MB-435 melanoma)	growth (SW-620 colon)	growth (MCF7 breast)	growth (HCT-116 colon)	growth (HCC-2998 colon)	growth (KM12 colon)
COc1ccc(C2=CC(c3ccc(Oc4ccnc5cc(Cl)ccc45)c(OC)c3)c3c(nc(OC)[nH]c3=O)N2)cc1 (stereo not drawn)	53.8%	39.5%	71.3%	50.2%	35.7%	35.8%	84.3%	65.5%
Cn1c(-c2nonc2NC(=O)c2ccc(F)cc2)nc2ccccc21	96.5%	109%	107%	105%	89.1%	106%	100%	103%
COc1cccc(/C=C/c2c(C(=O)O)cccc2[N+](=O)[O-])c1OC	91.2%	107%	101%	99.7%	95.8%	97.9%	104%	96.8%
COc1cc(C2C=C(C)N=C3SC=CN32)cc(OC)c1OC (stereo not drawn)	98.8%	106%	98.6%	111%	93.3%	101%	106%	111%
O=c1cc(C2NCCc3c2[nH]c2ccccc32)c2c(ccc3ccccc32)o1 (stereo not drawn)	59.1%	82%	81.7%	59.6%	81.8%	42%	78.1%	63.5%
COc1ccc(S(=O)(=O)N2CCN(c3cc4c(cc3F)c(=O)c(C(=O)O)cn4C3CC3)CC2)c(OC)c1	75%	95%	97.7%	105%	98.4%	102%	118%	91.1%
Cc1nc(Nc2cccnc2)sc1C(=O)/C=C/c1ccc(F)cc1	30.2%	1.57% (active)	2.86% (active)	9.84% (active)	14.2%	3.7% (active)	83.4%	11.3%
COc1ccc(/C=C\c2cc(OC)c(OC)c(OC)c2)c(NS(=O)(=O)c2ccc(C(C)(C)C)cc2)c1O	72.2%	37.7%	-17% (active)	31.7%	10.1%	13.4%	19.5%	12.1%
O=S(=O)(O)CCl	97.2%	100%	108%	103%	103%	103%	98.9%	105%
CC(Cc1nnc(SCC(=O)Nc2ccc(I)cc2)n1N)c1ccccc1 (stereo not drawn)	71.2%	97.4%	99.9%	95.5%	93.4%	68.6%	86.7%	95.8%
COc1ccc(-c2cn[nH]c2-c2cc(OC)c3c(c2)OCO3)cc1	44%	59.3%	-55.4% (active)	21.9%	13.1%	13.6%	16.8%	17.6%
COc1cc(/C=C/C(=O)c2ccc(NC(=O)CN3CCN(c4cc5c(cc4F)c(=O)c(C(=O)O)cn5C4CC4)CC3)cc2)cc(OC)c1OC	17.5%	-86.7% (active)	-1.52% (active)	6.38% (active)	26.5%	-88.2% (active)	-11.6% (active)	-65.1% (active)
O=c1oc2cc(OS(=O)(=O)c3ccc(F)cc3)ccc2c2c1CCCCC2	30.3%	73.6%	78.5%	46.3%	59.9%	54.4%	69.8%	55.1%
CCC1=C[C@@H]2CN(C1)Cc1c([nH]c3ccccc13)[C@@](C(=O)OC)(c1cc3c(cc1OC)N(C=O)[C@H]1[C@@](O)(C(=O)OC)[C@H](OC(C)=O)[C@]4(CC)[C@@H]5C[C@@H]5CN5CC[C@]31[C@@H]54)C2	97.5%	47.9%	-57.1% (active)	26.3%	10.9%	7.99% (active)	-13% (active)	8.8% (active)
COc1ccc(/C=C/C(=O)c2cc(OC)c(OC)c(OC)c2)cc1OCc1cn(Cc2ccc(F)cc2)nn1	50.4%	25.7%	5.55% (active)	15.4%	13%	15%	101%	6.55% (active)
O=S(=O)(NCCNc1cc(-c2cn(-c3ccccc3)nc2-c2ccccc2)ccn1)c1ccc(F)cc1	50.5%	94.8%	83.9%	95.4%	86.3%	79.4%	102%	87.3%

SMILES	growth (T-47D breast)	growth (BT-549 breast)	growth (MDA-MB-435 melanoma)	growth (SW-620 colon)	growth (MCF7 breast)	growth (HCT-116 colon)	growth (HCC-2998 colon)	growth (KM12 colon)
COc1ccc(/C=C/C(=O)c2ccc(NC(=O)CN3CCN(c4cc5c(cc4F)c(=O)c(C(=O)O)cn5C4CC4)CC3)cc2)cc1	98.7%	92.6%	98.6%	113%	91.9%	25.1%	100%	106%
CC(C)N(Cc1ccc(CN(C(=O)CCl)C(C)C)cc1)C(=O)CCl	-14.8% (active)	18.6%	27.2%	2.78% (active)	23.8%	-67.4% (active)	93.8%	41.1%
COc1cccc2nc(Nc3ccc(NC(=O)c4ccc5ncccc5c4)cc3)ccc12	68%	69.7%	88.7%	97.7%	70.3%	84.5%	96.4%	65.6%
O=C(c1ccncc1)N1N=C(c2ccc(Cl)cc2)CC1c1c[nH]c2ccccc12 (stereo not drawn)	74.8%	92.8%	99.9%	96%	70.2%	94.3%	105%	96.8%
O=C(Nc1ccc(F)cc1)c1cc([N+](=O)[O-])ccc1O	56%	81.5%	72.2%	76.5%	61.5%	66.8%	63.9%	51.6%
Cc1ccc2c(c1)ncn2-c1ncnc2c1CC(C)c1ccccc1N2C (stereo not drawn)	24.4%	-6.44% (active)	11.8%	22.9%	12.9%	10.1%	26.8%	10.5%
COc1cc(/C=C/C(=O)c2ccccc2O)ccc1OCCCOc1cc2c(cc1OC)C(=O)N1CCC[C@H]1C=N2	21.8%	-4.28% (active)	-28.9% (active)	5.6% (active)	-15.1% (active)	2.66% (active)	-16.7% (active)	-18.3% (active)
COc1ccc([N+](=O)[O-])c(/C=C/C(=O)c2ccccn2)c1	91.8%	94.2%	94.5%	16.9%	67%	1.9% (active)	120%	84.5%
CC(=O)C1CCC(C)=CC1=O (stereo not drawn)	90.2%	93.3%	103%	103%	88.4%	103%	103%	110%
O=C(CN1CCN(c2cc3c(cc2F)c(=O)c(C(=O)O)cn3C2CC2)CC1)Nc1ccc(C(=O)/C=C/c2ccccc2)cc1	85.1%	9.61% (active)	19.2%	41%	12.5%	-83.6% (active)	70.1%	25.3%
O=C1Nc2cc(Cl)ccc2Oc2cc(Oc3ccccc3)ccc21	48.5%	56.4%	-3.81% (active)	16.6%	29%	27.8%	60.6%	20%
NS(=O)(=O)c1ccc(NCC(=O)Nc2ccc(-c3nc4ccccc4s3)cc2)cc1	46.4%	14.5%	77%	63.7%	27.6%	25.1%	87.6%	61.6%
Cc1cc2c(C(C)C)c(O)c(O)c(C=NCCCCCCC(=O)O)c2c(O)c1-c1c(C)cc2c(C(C)C)c(O)c(O)c(C=NCCCCCCC(=O)O)c2c1O	26.9%	37.8%	27.2%	27.2%	11.7%	17.6%	33.5%	15.7%
O=C1Nc2cc(Cl)ccc2/C1=C/c1ccc(N2CCOCC2)s1	84%	109%	102%	102%	86.7%	96.6%	114%	105%
COc1cc(-c2nc(-c3nc4ccccc4[nH]3)cc3c2[nH]c2ccccc23)cc(OC)c1OC	25%	27%	31.1%	56.5%	42.6%	23%	57.3%	18.7%
